PubChem BioAssay (NCI)
About 83,000 compounds went through this panel and 20% of them were active in at least one assay; those are over-represented in the sample as a whole.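 Results are percent growth after 48 hours of single-concentration exposure. 100 means growth as in untreated cells, lower positive values show inhibition; negative values down to -100 show cell death.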 Calls of active or inactive are those of the source. Rule for the calls: active = growth percent below 10; inactive = the rest.

Assays:
Assay in all cases: NCI-60 one-dose screen, 48 h (100 = growth as untreated, 0 = no growth, -100 = all killed)
Settings in all cases: 10 µM unless noted
[1] = system: DU-145 prostate
[2] = system: K-562 leukemia
[3] = system: MALME-3M melanoma
[4] = system: MDA-MB-231 breast
[5] = system: RXF 393 renal
[6] = system: SF-268 CNS
[7] = system: SF-295 CNS
[8] = system: SF-539 CNS
[9] = system: UACC-257 melanoma
[10] = system: M14 melanoma

Measured: growth

Cc1cc(C(=O)O)c(C)n1-c1cccc(C(=O)O)c1
inactive: [1] 16.9% | [2] 63.3% | [3] 113% | [4] 96.8% | [5] 61.8% | [6] 84.5% | [7] 61.3% | [8] 102% | [9] 70.1% | [10] 90.9%

O=C(/C=C/c1cccs1)Nc1ncc(Cc2ccccc2F)s1
active: [5] -32.4% | [7] 9.52% | [8] -4.04% | [10] -3.15%
inactive: [1] 11.4% | [2] 24% | [3] 40.5% | [4] 33.8% | [6] 55.9% | [9] 58.6%

Nc1[nH]n2cc(-c3ccccc3)nc2c1N=Nc1ccc(S(N)(=O)=O)cc1
active: [5] 6.61%
inactive: [1] 42.9% | [2] 32.9% | [3] 25.6% | [4] 20% | [6] 36.5% | [7] 48% | [8] 19.6% | [9] 68.9% | [10] 31.4%

CN1C(=O)/C(=C\c2nc([P+](c3ccccc3)(c3ccccc3)c3ccccc3)c(N3CCOCC3)o2)SC1=S
active: [3] -10.8%
inactive: [1] 100% | [2] 17.2% | [4] 54.8% | [5] 98.1% | [6] 97.3% | [7] 103% | [8] 63% | [9] 61.1% | [10] 47%

N#Cc1ccc2c(c1)C(=O)c1c-2n(CCCN)c(=O)c2cc([N+](=O)[O-])ccc12
active: [1] -100% | [2] -100% | [3] -82.3% | [4] -100% | [5] -87.9% | [6] -92.1% | [7] -73.9% | [8] -98.2% | [9] -100% | [10] -100%

COc1ccc(C2=C(Nc3ccc(C(=O)Nc4ccccc4)cc3)C(=O)N(C)C2=O)cc1
inactive: [1] 98% | [2] 81.5% | [3] 93.7% | [4] 83.2% | [5] 105% | [6] 97.1% | [7] 98.9% | [8] 97.6% | [9] 87.6% | [10] 99.9%

COc1ccc(-c2cc(-c3ccc(Cl)cc3)c(C#N)c(=O)n2Cc2ccc(C(=O)Nc3ccccc3N)cc2)cc1
inactive: [1] 101% | [2] 46.2% | [3] 74.1% | [4] 67.2% | [5] 54.5% | [6] 73.4% | [7] 61.1% | [8] 74% | [9] 105% | [10] 81.5%

COc1ccc(F)cc1/C=C/C(=O)/C=C(/C=C/c1cc(F)ccc1OC)OB(F)F
active: [2] 7.73% | [3] 5.69% | [10] 9.74%
inactive: [1] 37.9% | [4] 32.5% | [5] 18% | [6] 80.2% | [7] 93.8% | [8] 61.1% | [9] 48.8%

O=C1/C(=C/c2ccccc2Br)COc2ccc(O)cc21
inactive: [1] 69% | [2] 11.9% | [3] 84% | [4] 73.9% | [5] 101% | [6] 86.1% | [7] 99.1% | [8] 80% | [9] 99.2% | [10] 73.3%

O=C(/C=C/c1cn(-c2ccccc2)nc1-c1ccc(Cl)cc1)c1ccc(F)cc1
inactive: [1] 88.7% | [2] 57.7% | [3] 87.5% | [4] 65.6% | [5] 100% | [6] 83.4% | [7] 172% | [8] 96.6% | [9] 104% | [10] 79.3%

c1ccc([P+](c2ccccc2)(c2ccccc2)c2ccc3c4ccc([P+](c5ccccc5)(c5ccccc5)c5ccccc5)c5cccc(c6cccc2c63)c54)cc1
inactive: [1] 19.5% | [2] 11.8% | [5] 42.5% | [6] 24.4% | [9] 15.2% | [10] 15.4%
active: [3] -13% | [4] 9.37% | [7] 3.75% | [8] -27.1%

O=C1c2ccc3c4c5ccc(c24)C(=O)N1CCCOCCCCOCCCNCc1ccc(cc1)CNCCCOCCCCOCCCN(C3=O)C5=O
active: [1] 8.84% | [2] -19.3% | [3] -90.7% | [4] -11.7% | [6] 2.25% | [8] -85.7% | [9] -78.9% | [10] -85.3%
inactive: [5] 30.3% | [7] 91.5%

CCO/C=N/C1=C(C#N)C(c2ccc(Cl)cc2)c2sc3c(F)cccc3c2O1 (stereo not given)
inactive: [1] 88.2% | [2] 24.6% | [3] 71.3% | [4] 71.3% | [5] 76.9% | [6] 68.5% | [7] 52.8% | [8] 81.6% | [9] 89% | [10] 46.1%

COc1ccc(C(=O)c2cc3c(N)c(C(=O)Nc4ccc(C)cc4)sc3nc2C)cc1
active: [5] -20.4% | [7] 10% | [8] -16%
inactive: [1] 17.3% | [2] 13.6% | [3] 36.1% | [4] 22% | [6] 39.4% | [9] 58.1% | [10] 17.3%

O=c1scc(-c2ccc(C(F)(F)F)cc2)s1
inactive: [1] 110% | [2] 99.9% | [3] 115% | [4] 104% | [5] 87.4% | [6] 100% | [7] 85.6% | [8] 111% | [9] 82.9% | [10] 104%

COc1ccc(C(=O)Nc2cccc(-c3cc(=O)c4c(OC)c(OC)c(OC)cc4o3)c2)cc1
inactive: [1] 56.5% | [2] 20.6% | [3] 53.4% | [4] 57.2% | [5] 53.6% | [6] 58.4% | [7] 59.6% | [8] 66.3% | [9] 105% | [10] 68%

COC1=CC(c2ccc[nH]2)=N/C1=C\c1[nH]c(C)c(CC(=O)NCc2ccccc2)c1C
active: [2] 0.172% | [3] -42.2% | [4] 0.672% | [7] -55.5% | [8] 2.49% | [9] -19.4% | [10] -49%
inactive: [1] 34.7% | [5] 30.5% | [6] 11.3%

COCCOc1cc2ncnc(N3CCN(c4ncc(S(=O)(=O)N5CCCCC5)cn4)CC3)c2cc1OCCOC
inactive: [1] 102% | [2] 96.3% | [3] 93.8% | [4] 106% | [5] 110% | [6] 93.3% | [7] 99.6% | [8] 107% | [9] 101% | [10] 97.8%

CC(C)(C)CC(C)(C)NC(=O)Nc1ncccc1OCc1ccccc1
inactive: [1] 97.1% | [2] 89.3% | [3] 91.8% | [4] 96.9% | [5] 116% | [6] 93.1% | [7] 88.3% | [8] 102% | [9] 85.8% | [10] 103%

CCOC(=O)NC(C)C
inactive: [1] 120% | [2] 87.6% | [3] 104% | [4] 112% | [5] 77.4% | [6] 109% | [7] 118% | [8] 95.9% | [9] 95% | [10] 102%

CC(C)=CC(=O)OCC(=O)O[C@@H]1C[C@]2(C(C)C)O[C@@]1(C)[C@@H]1CC[C@@H](C)[C@H]1[C@@H]2OC(=O)/C=C/c1ccccc1
inactive: [1] 96.8% | [2] 60.7% | [3] 99.8% | [4] 90.9% | [6] 62.3% | [7] 95.4% | [8] 104% | [9] 86.8% | [10] 88.1%
active: [5] 1.65%

CSc1nc2ccccc2cc1/C=C1/C=C(c2ccccc2)NC1=O
inactive: [1] 93.2% | [2] 35.7% | [3] 86.9% | [4] 86.6% | [5] 84.6% | [6] 87.2% | [7] 67% | [8] 96.4% | [9] 86.8% | [10] 66.8%

COc1cc(C2c3cc(OC(C)=O)c(OC)cc3CC3C(=O)OCC32)ccc1OC(C)=O (stereo not given)
inactive: [1] 115% | [2] 115% | [3] 112% | [4] 105% | [5] 115% | [6] 111% | [7] 112% | [8] 99.4% | [9] 103% | [10] 106%

N=C(N)c1ccc(-c2ccc(-c3ccc(Cl)c(Cl)c3)s2)nc1
active: [1] -76.5% | [2] -23.4% | [4] -27.1% | [7] 0.36%
inactive: [3] 60.5% | [5] 79.5% | [6] 46.8% | [8] 23.1% | [9] 87.9% | [10] 36.1%
